Test results as given in PubChem BioAssay (NCI).
The panel holds about 79,000 compounds, 15% with a hit somewhere; the sample as a whole holds those more often. Activity calls are given as the source filed them. Rule as the data show it: active = growth inhibition above about 70%; inactive = the rest.

Legend:
[1] = NCI Yeast Anticancer Drug Screen. Data for the rad52 strain (AID 147);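 also: 0% = growth of vehicle-treated control cultures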; conditions: S. cerevisiae rad52 mutant growth inhibition, stronger effect = higher value
Outline: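 The repair-mutant yeast strain was incubated with compounds, then growth was read and inhibition derived relative to vehicle.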

[2] = NCI Yeast Anticancer Drug Screen. Data for the wt1 strain (AID 149);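 also: 0% = growth of vehicle-treated wt1 cultures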; conditions: S. cerevisiae wt1 strain (SPY 50644) growth inhibition, stronger effect = higher value
Outline: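 wt1 yeast, compound-treated; % growth inhibition vs vehicle control.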

[3] = NCI Yeast Anticancer Drug Screen. Data for the rad50EPP+ strain (AID 151);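 also: 0% = growth of vehicle-treated control cultures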; conditions: S. cerevisiae rad50 mutant strain, stronger effect = higher value
Outline: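 Vehicle-normalised growth inhibition; rad50EPP+ yeast strain, altered in DNA damage repair, compound-treated.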

[4] = NCI Yeast Anticancer Drug Screen. Data for the mgt1 strain (AID 153); conditions: S. cerevisiae mgt1 mutant growth inhibition, stronger effect = higher value
Outline: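 Vehicle-normalized growth inhibition is determined in mgt1 yeast, a strain selected for a defined alteration in DNA repair or cell cycle control.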

[5] = NCI Yeast Anticancer Drug Screen. Data for the rad50 strain (AID 155);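 also: 0% = growth of vehicle-only cultures of the same strain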; conditions: S. cerevisiae rad50 strain growth inhibition, stronger effect = higher value
Outline: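 Genetically altered yeast (DNA repair pathway); compound treatment; growth inhibition vs vehicle ctrl.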

[6] = NCI Yeast Anticancer Drug Screen. Data for the mec2-1 strain (AID 157); conditions: S. cerevisiae mec2-1 strain, stronger effect = higher value
Outline: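 Mutant yeast (mec2-1) grown with compound; growth inhibition relative to vehicle control reported.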

[7] = NCI Yeast Anticancer Drug Screen. Data for the rad14 strain (AID 159);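 also: 0% = growth of vehicle-treated control cultures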; conditions: S. cerevisiae rad14 strain growth inhibition, stronger effect = higher value
Outline: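 Test compounds were applied to a repair-deficient yeast strain. Its growth was then compared with that of cultures given vehicle alone, and inhibition was expressed relative to those controls.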

[8] = NCI Yeast Anticancer Drug Screen. Data for the sgs1 mgt1 strain (AID 161);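 also: 0% = growth of cultures given vehicle only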; conditions: S. cerevisiae sgs1 mgt1 strain, stronger effect = higher value
Outline: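 Yeast cells carrying a defined DNA-repair defect were exposed to test compounds. Growth inhibition was measured relative to vehicle-treated controls.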

[9] = NCI Yeast Anticancer Drug Screen. Data for the CLN2oe strain (AID 163);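 also: 0% = growth of vehicle-only control cultures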; conditions: S. cerevisiae CLN2oe strain, stronger effect = higher value
Outline: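 Compounds are applied to yeast harbouring a defined cell-cycle control change; reduced growth compared with vehicle-treated controls gives the value.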

[10] = NCI Yeast Anticancer Drug Screen. Data for the cln2 rad14 strain (AID 165);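 also: 0% = growth equal to vehicle treated cultures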; conditions: S. cerevisiae cln2 rad14 strain, stronger effect = higher value
Outline: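 Readout is yeast growth inhibition versus vehicle-treated controls, using a strain with cln2 and rad14 alterations exposed to compound.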

[11] = NCI Yeast Anticancer Drug Screen. Data for the bub3 strain (AID 167); conditions: S. cerevisiae bub3 mutant strain, stronger effect = higher value
Outline: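 Yeast carrying a defined mutation is treated with each compound, and growth is compared with that of vehicle-exposed cells to give inhibition.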

[12] = NCI Yeast Anticancer Drug Screen. Data for the wt2 strain (AID 169);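 also: 0% = growth of vehicle-treated yeast cultures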; conditions: S. cerevisiae wt2 strain growth inhibition, stronger effect = higher value
Outline: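 Against vehicle-treated controls, the growth of yeast exposed to each compound was compared, and the inhibition was recorded.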

[13] = NCI Yeast Anticancer Drug Screen. Data for the mlh1 strain (AID 171);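 also: 0% = growth of vehicle-treated control cultures of the same strain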; conditions: S. cerevisiae mlh1 strain growth inhibition, stronger effect = higher value
Outline: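 Measured: yeast growth. Reference: vehicle-treated controls. Organism: strain with a defined alteration affecting DNA damage repair or cell cycle control, treated with compound.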

[14] = NCI Yeast Anticancer Drug Screen. Data for the sgs1 strain (AID 173);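 also: 0% = growth of vehicle-only control cultures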; conditions: S. cerevisiae sgs1 mutant, stronger effect = higher value
Outline: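 Each compound was added to cultures of the altered yeast strain. Growth was recorded, and inhibition was derived by comparison with vehicle controls.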

[15] = NCI Yeast Anticancer Drug Screen. Data for the mlh1 rad18 strain (AID 175); conditions: S. cerevisiae mlh1 rad18 strain growth inhibition, stronger effect = higher value
Outline: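 Genetically defined yeast (DNA repair-deficient) exposed to compounds; growth inhibition determined relative to vehicle.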

[16] = NCI Yeast Anticancer Drug Screen. Data for the rad18 strain (AID 177); conditions: S. cerevisiae rad18 mutant growth inhibition, stronger effect = higher value
Outline: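 Vehicle-treated cultures served as the baseline for scoring compound-induced growth inhibition in DNA-repair-mutant yeast.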

[17] = at 5.0 µM (retest, dose inferred, filed as 0.5)
[18] = at 50.0 µM (retest, dose inferred, filed as 5.0)

Measured: growth inhibition

CC[PH+](CC)CC.CC[PH+](CC)CC.[Au]
active: [1]; at 33.0 µM 80% | [1]; at 100.0 µM 99% | [2]; at 100.0 µM 98% | [3]; at 100.0 µM 97% | [4]; at 100.0 µM 98% | [5]; at 33.0 µM 92% | [5]; [18] 95% | [5]; at 50.0 µM 89.2% | [5]; at 100.0 µM 99% | [6]; at 33.0 µM 90% | [6]; [18] 99% | [6]; at 50.0 µM 94.2% | [6]; at 100.0 µM 98% | [7]; at 33.0 µM 86% | [7]; at 100.0 µM 99% | [8]; [18] 94% | [8]; at 50.0 µM 89.4% | [9]; at 100.0 µM 97% | [10]; [18] 93% | [10]; at 50.0 µM 89.2% | [11]; at 33.0 µM 79% | [11]; [18] 97% | [11]; at 50.0 µM 89.3% | [11]; at 100.0 µM 98% | [12]; at 33.0 µM 98% | [12]; at 100.0 µM 99% | [13]; at 100.0 µM 99% | [14]; at 33.0 µM 90% | [14]; at 100.0 µM 99% | [15]; [18] 98% | [15]; at 50.0 µM 89% | [16]; at 33.0 µM 92% | [16]; at 100.0 µM 98%
inactive: [1]; at 1.2 µM 16% | [1]; at 3.7 µM 21% | [1]; at 11.0 µM 33% | [2]; at 1.2 µM 6% | [2]; at 3.7 µM 30% | [2]; at 11.0 µM 36% | [2]; at 33.0 µM 43% | [3]; at 1.2 µM 27% | [3]; at 3.7 µM 39% | [3]; at 11.0 µM 40% | [3]; at 33.0 µM 60% | [4]; at 1.2 µM 16% | [4]; at 3.7 µM 21% | [4]; at 11.0 µM 28% | [4]; at 33.0 µM 46% | [5]; at 1.2 µM 24% | [5]; at 3.7 µM 39% | [5]; [17] 22% | [5]; at 11.0 µM 50% | [6]; at 1.2 µM 14% | [6]; at 3.7 µM 24% | [6]; [17] 52% | [6]; at 11.0 µM 55% | [7]; at 1.2 µM 15% | [7]; at 3.7 µM 30% | [7]; at 11.0 µM 34% | [8]; [17] -11% | [9]; at 1.2 µM 2% | [9]; at 3.7 µM 20% | [9]; at 11.0 µM 23% | [9]; at 33.0 µM 54% | [10]; [17] 27% | [11]; at 1.2 µM 8% | [11]; at 3.7 µM 16% | [11]; [17] -25% | [11]; at 11.0 µM 21% | [12]; at 1.2 µM -13% | [12]; at 3.7 µM -9% | [12]; at 11.0 µM 21% | [13]; at 1.2 µM 30% | [13]; at 3.7 µM 49% | [13]; at 11.0 µM 41% | [13]; at 33.0 µM 54% | [14]; at 1.2 µM 28% | [14]; at 3.7 µM 39% | [14]; at 11.0 µM 41% | [15]; [17] 34% | [16]; at 1.2 µM 12% | [16]; at 3.7 µM 16% | [16]; at 11.0 µM 32%

C[C@]12CCC(=O)C=C1CC[C@@H]1C2CC[C@@]2(C)C1CC[C@@H]2OC(=O)C12OC1CCC2=O (stereo partly specified)
active: [1]; at 33.0 µM 83% | [1]; at 100.0 µM 96% | [2]; at 100.0 µM 96% | [3]; at 33.0 µM 94% | [3]; at 100.0 µM 97% | [4]; at 33.0 µM 92% | [4]; at 100.0 µM 97% | [5]; at 33.0 µM 79% | [5]; [18] 87% | [5]; at 50.0 µM 86.2% | [5]; at 100.0 µM 95% | [6]; at 33.0 µM 90% | [6]; [18] 86% | [6]; at 50.0 µM 88.8% | [6]; at 100.0 µM 97% | [7]; at 33.0 µM 75% | [7]; at 100.0 µM 96% | [8]; [18] 93% | [8]; at 50.0 µM 88.7% | [9]; at 100.0 µM 96% | [11]; at 33.0 µM 79% | [11]; [18] 96% | [11]; at 50.0 µM 84.5% | [11]; at 100.0 µM 96% | [12]; at 33.0 µM 91% | [12]; at 100.0 µM 96% | [13]; at 33.0 µM 94% | [13]; at 100.0 µM 97% | [15]; [18] 92% | [15]; at 50.0 µM 85.4% | [16]; at 33.0 µM 83% | [16]; at 100.0 µM 97%
inactive: [1]; at 1.2 µM 0% | [1]; at 3.7 µM 23% | [1]; at 11.0 µM 37% | [2]; at 1.2 µM -2% | [2]; at 3.7 µM -9% | [2]; at 11.0 µM 8% | [2]; at 33.0 µM 66% | [3]; at 1.2 µM 9% | [3]; at 3.7 µM 25% | [3]; at 11.0 µM 69% | [4]; at 1.2 µM -8% | [4]; at 3.7 µM -11% | [4]; at 11.0 µM 27% | [5]; at 1.2 µM -15% | [5]; at 3.7 µM -4% | [5]; [17] -16% | [5]; at 11.0 µM 29% | [6]; at 1.2 µM 5% | [6]; at 3.7 µM 14% | [6]; [17] 6% | [6]; at 11.0 µM 33% | [7]; at 1.2 µM -9% | [7]; at 3.7 µM -11% | [7]; at 11.0 µM 5% | [8]; [17] 8% | [9]; at 1.2 µM 10% | [9]; at 3.7 µM 12% | [9]; at 11.0 µM 14% | [9]; at 33.0 µM 39% | [10]; [17] 39% | [10]; [18] 67% | [10]; at 50.0 µM 65.1% | [11]; at 1.2 µM 1% | [11]; at 3.7 µM 23% | [11]; [17] 27% | [11]; at 11.0 µM 45% | [12]; at 1.2 µM -3% | [12]; at 3.7 µM 9% | [12]; at 11.0 µM 36% | [13]; at 1.2 µM 19% | [13]; at 3.7 µM 17% | [13]; at 11.0 µM 51% | [15]; [17] -21% | [16]; at 1.2 µM 9% | [16]; at 3.7 µM 14% | [16]; at 11.0 µM 39%
